Data published in PubChem BioAssay AID2234 (The Scripps Research Institute Molecular Screening Center, 2010).
The whole screen tested about 320,000 compounds, of which about 480 (0.15%) were called active. The entries come from a sample that favours actives as a whole. A number with no mark means an inactive call. No stated cut-off is given here; in the data, active means inhibition above about 33%; inactive means the rest.

These compounds were tested against Lytic switch protein BZLF1 (Epstein-Barr virus (strain B95-8)) (UniProt P03206) (assay: Zta-DNA interaction blockers, Epstein-Barr virus – biochemical, fluorescence polarization, single concentration, counter-screen for EBNA-1 inhibitor project, primary screen (AID 2234)). Conditions: ZTA-DNA binding, at 11 µM, active compounds read high.
Sequence of Lytic switch protein BZLF1 (Epstein-Barr virus (strain B95-8)) (P03206 whole entry, looked up): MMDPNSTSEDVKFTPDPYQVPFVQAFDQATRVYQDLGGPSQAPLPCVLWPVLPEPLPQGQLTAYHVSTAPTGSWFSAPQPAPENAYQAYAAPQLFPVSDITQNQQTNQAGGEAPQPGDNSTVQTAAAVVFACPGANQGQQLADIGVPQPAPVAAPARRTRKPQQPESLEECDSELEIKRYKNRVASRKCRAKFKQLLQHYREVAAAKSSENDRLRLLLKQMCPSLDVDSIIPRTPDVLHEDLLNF

SMILES	inhibition
Cc1ccc(Cc2cncc(O)c2)cc1S(=O)(=O)O	-9.54%
O=C(CCn1c(=S)[nH]c2cc3c(cc2c1=O)OCO3)NCc1ccc(Cl)cc1	2.43%
CCc1cccc(NC(=S)N(CCN(C)C)C2CCN(C(C)C)CC2)c1	-6.22%
CN(C(=O)CN1C(=O)CCSc2ccc(S(=O)(=O)N3CCCC3)cc21)c1ccccc1	4.65%
C=C(Cl)COC(=O)C1C2C=CC(C2)C1C(=O)O (centres undefined)	-6.87%
CC1CCC2(CC1)NC(=O)N(CC(=O)c1cccn1C)C2=O (centres undefined)	-3.24%
CC(C)c1ccc(-c2nn[nH]n2)cc1	-11.4%
C=CCn1c(SCC(=O)NC(=O)Cc2ccccc2)nc2ccccc2c1=O	-2.81%
Cn1c(N)c(C(=O)COC(=O)/C=C/c2ccc(OC(F)F)cc2)c(=O)n(C)c1=O	4.46%
Cc1cc(C(=O)OCC(=O)Nc2ccccc2Cl)c(C)o1	-1%
CCNc1nc(Oc2ccc(C(=O)OC)cc2)nc(N2CCOCC2)n1	26.6%
COc1ccccc1-n1ccnc(SCC(=O)NC2CCCCC2)c1=O	-6.9%
O=C(O)C1CCCN1C1=NS(=O)(=O)c2ccccc21 (centres undefined)	9.03%
COc1ccc(C(=O)C2CCCN(C(=O)c3cnsn3)C2)c(C)c1 (centres undefined)	-0.75%
CN1/C(=c2/s/c(=C3/C(=O)N(c4ccccc4)NC3=Nc3ccccc3)n(C)c2=O)C(C)(C)c2ccccc21	7.42%
O=S(=O)(Nc1ccc2nc(-c3ccco3)[nH]c2c1)c1ccccc1	-14.9%
Cc1nc(N)c(Br)c(C)c1Br	10.1%
CCOc1cc(C)c(S(=O)(=O)NCc2ccccn2)cc1C	12.5%
CCOC(=O)CNc1nc(Cl)nc(Nc2ccccc2)n1	3.82%
O=C(CNS(=O)(=O)c1ccc2ccccc2c1)Nc1ccc(F)c(F)c1F	15.3%
CC(=O)Nc1ccc(NC(=O)C2CCCN2S(=O)(=O)c2cccc(C(F)(F)F)c2)cc1 (centres undefined)	17.1%
CC(C)Oc1ccc(CN2CCC(n3nccc3NC(=O)c3cccnc3)CC2)cc1	6.96%
CN(C(=O)C1CCN(c2ncnc3c2nc2n3CCCCC2)CC1)C1CCCCC1	-0.51%
O=C(NCC(=O)N1CCC2(CC1)NCCc1[nH]cnc12)c1ccc(Br)cc1	-4.85%
